Reference: ChEMBL document CHEMBL3988442, “University of Dundee, Small-Polar-MMV Screening Library” (2021)
Out of some 66,000 compounds screened, about 960 (1.5%) showed an effect of 50% or more. The full list was thinned out, with strong results kept by preference.

System: Trypanosoma brucei
Assay: Trypanosoma brucei 72 hour study
Assay type: functional, organism-based
Design: scale not given: in the data most compounds retested in dose-response had high values

Cc1nc(C2CCCN2C(=O)c2ccc3c(c2)nc(C)n3C)no1 (configuration not stated)
Percent Effect (10 µM): -28.6% | Percent Effect (30.3 µM, […]): -7.833%

CS(=O)(=O)CC(=O)N1C[C@H]2CCC[C@@]2(COc2ccccn2)C1.O=C(O)C(F)(F)F
Percent Effect (30.3 µM, […]): -20.95%

CC(C)Oc1ccc(C(=O)NCc2ccc3c(c2)CCCN3C)cn1
Percent Effect (30.3 µM, […]): 9.808%

CN1CCCc2cc(CNC(=O)c3cc[n+]([O-])cc3)ccc21
Percent Effect (30.3 µM, […]): 2.114%

COC(=O)c1cccc(C(=O)NCc2ccc3c(c2)CCCN3C)c1
Percent Effect (30.3 µM, […]): 1.912%

COc1cc(C(=O)NCc2ccc3c(c2)CCCN3C)cc(OC)c1Br
Percent Effect (30.3 µM, […]): 56.02%

CN1CCCc2cc(CNC(=O)c3ccncc3)ccc21
Percent Effect (30 µM, 30.03 µM): 8.977%

CN1CCCc2cc(CNC(=O)c3ccc(-n4cnnc4)cc3)ccc21
Percent Effect (30.3 µM, […]): 53.86%

CC(C)n1c(=O)c2ccccc2n(CCCN(C)C)c1=O.Cl
Percent Effect (30 µM, 30.03 µM): 2.697%

COCC(=O)Nc1ccnn1-c1ccc(Cl)cc1
Percent Effect (30.3 µM, […]): 12.6%

Cc1ncc2c(n1)C1(CCN(C(=O)C(C)C)CC1)OCC2.Cl
Percent Effect (30.3 µM, […]): -4.848%

O=C(Cn1ccc2sccc2c1=O)NCc1ccccc1F
Percent Effect (30 µM, 30.03 µM): 1.93%

Clc1cc(NCc2ccncc2)nc2[nH]ccc12
Percent Effect (30 µM, 30.03 µM): -24.9%

O=C(NCCc1ccccc1)C1CCC(Cn2cnnn2)CC1 (configuration not stated)
Percent Effect (30 µM, 30.03 µM): 56%

COc1ccc(CCNC(=O)C2CCC(Cn3cnnn3)CC2)cc1 (configuration not stated)
Percent Effect (30 µM, 30.03 µM): 42.94%

COc1ccccc1CCNC(=O)C1CCC(Cn2cnnn2)CC1 (configuration not stated)
Percent Effect (30 µM, 30.03 µM): -33.08%

Cl.Clc1ccccc1CN1CCc2nc(C3CCNCC3)ncc2C1
Percent Effect (30.3 µM, […]): 9.906%

O=C(NCCCOCC1CC1)Nc1ccc(-n2cncn2)c(F)c1
Percent Effect (10 µM): -25.61%

CC(C)C(NC(=O)N1CCN(c2ccc(Cl)cc2)CC1)C(=O)NC1CC1 (configuration not stated)
Percent Effect (30 µM, 30.03 µM): 53.99%

CC(C)NC(=O)[C@@H](NC(=O)N1CCN(c2ccc(Cl)cc2)CC1)C(C)C
Percent Effect (30 µM, 30.03 µM): 72.09%

CC(C)NC(=O)[C@H](C)NC(=O)N1CCN(c2ccc(Cl)cc2)CC1
Percent Effect (30 µM, 30.03 µM): 36.61%

CN(C(=O)NC1CC1)C1CCN(c2ccc(Cl)cc2)CC1
Percent Effect (30 µM, 30.03 µM): -50.01%

CC(NC(=O)N1CCN(c2ccc(Cl)cc2)CC1)C(=O)N1CCSCC1 (configuration not stated)
Percent Effect (30 µM, 30.03 µM): 25.8%

CC(C)NC(=O)C(C)NC(=O)N1CCN(c2ccc(Cl)cc2)CC1 (configuration not stated)
Percent Effect (30 µM, 30.03 µM): 51.3%

CNS(=O)(=O)c1ccccc1N1CCN(C(=O)NC(C)C)CC1
Percent Effect (30 µM, 30.03 µM): -6.64%

CC(C)[C@H](NC(=O)N1CCN(c2ccc(Cl)cc2)CC1)C(=O)NC1CC1
Percent Effect (30 µM, 30.03 µM): -23.38%

C[C@H](NC(=O)N1CCN(c2ccc(Cl)cc2)CC1)C(=O)N1CCSCC1
Percent Effect (30 µM, 30.03 µM): -37.38%

CC(=O)c1ccc(N2CCN(C(=O)NC(C)c3ccc(C)o3)CC2)cc1 (configuration not stated)
Percent Effect (30 µM, 30.03 µM): 19.85%

Cn1cc(NC(=O)CNC(=O)N2CCN(c3ccc(Cl)cc3)CC2)cn1
Percent Effect (30.3 µM, […]): 4.499%

CC(C)NC(=O)C(NC(=O)N1CCN(c2ccc(Cl)cc2)CC1)C(C)C (configuration not stated)
Percent Effect (30 µM, 30.03 µM): 55.67%

CN(C)C(=O)COC[C@H]1CC[C@@H]2[C@@H](CCN2Cc2ccco2)O1.O=C(O)C(F)(F)F
Percent Effect (30 µM, 30.03 µM): -23.12%

COc1cccc(-c2nc(C)c(C(=O)N[C@@H](CCSC)C(=O)O)s2)c1
Percent Effect (30 µM, 30.03 µM): -41.8%

COc1ccc(C)cc1NC(=O)Nc1cnc(N2CCCC2)nc1
Percent Effect (30 µM, 30.03 µM): -9.808%

Cc1ccc(N2CCC(c3[nH]ncc3Cc3ccccc3)CC2)nn1
Percent Effect (30 µM, 30.03 µM): 58.22%

O=C(O)C(F)(F)F.O=C(c1cscn1)N1CC[C@@H]2[C@@H]1CCN2CC1CCOC1 (some centres not stated)
Percent Effect (30.3 µM, […]): -46.23%

CS(=O)(=O)N1CCO[C@H]2[C@@H](Oc3ncccc3F)CC[C@@H]21.O=C(O)C(F)(F)F
Percent Effect (30.3 µM, […]): 12.73%

CCCN1C[C@H](NC(=O)c2ccccc2F)[C@@H](c2ccc(OC)cc2)C1
Percent Effect (30.3 µM, […]): -8.438%

COCCNC(=O)[C@H]1C[C@@H]2CCN(c3nncs3)C[C@H]2O1.O=C(O)C(F)(F)F
Percent Effect (30 µM, 30.03 µM): 50.75%

O=C(CCSc1ccc(F)cc1)N1CCN(c2cnccn2)CC1
Percent Effect (30 µM, 30.03 µM): -62.17%

CN1CCNC(Cc2ccc(-c3ccncc3)cc2)C1=O.Cl (configuration not stated)
Percent Effect (30.3 µM, […]): -41.95%

CN(CCn1cnnc1)S(=O)(=O)c1ccc(C(F)(F)F)nc1
Percent Effect (30 µM, 30.03 µM): -27.18%

CSc1sc(NC(=O)C2CCCN(C(N)=O)C2)nc1C (configuration not stated)
Percent Effect (30 µM, 30.03 µM): -35.12%

CN1CCO[C@@H]2CN(C(=O)Cc3cccs3)CC[C@@H]2C1.O=C(O)C(F)(F)F
Percent Effect (30.3 µM, […]): -41.5%

Cc1[nH]nc(CCC(=O)N2CCc3ncnc(NCCO)c3CC2)c1C
Percent Effect (30 µM, 30.03 µM): -37%

Cc1n[nH]cc1CNC1(c2ccc(F)cc2)CCCC1
Percent Effect (30.3 µM, […]): -110.9%

CNC(=O)CN1CC[C@H]2CN(C(=O)c3ccccc3C)C[C@H]2C1.O=C(O)C(F)(F)F
Percent Effect (30.3 µM, […]): -31.13%

COCCCN(C)c1cc(C(F)(F)F)nc(-c2cccnc2)n1
Percent Effect (30 µM, 30.03 µM): 14.1%

COc1ccc(OC)c([C@@H]2N[C@H](c3nccs3)Cc3ccsc32)c1
Percent Effect (30.3 µM, […]): 15.15%

O=C(O)C(F)(F)F.O=C(O)C(F)(F)F.c1coc(CN2C[C@@H]3CN(Cc4ccoc4)CCO[C@@H]3C2)c1
Percent Effect (30.3 µM, […]): -14.62%

CCn1cnnc1CN(C)Cc1nc(-c2cc(OC)ccc2F)oc1C
Percent Effect (30 µM, 30.03 µM): -24.61%

Cc1cccc(CN2CCO[C@@H]3CC(COc4ccccn4)C[C@H]32)n1.O=C(O)C(F)(F)F.O=C(O)C(F)(F)F (some centres not stated)
Percent Effect (30.3 µM, […]): -29.04%

c1ncn(CC2CCCN(Cc3noc(C4CC4)n3)C2)n1 (configuration not stated)
Percent Effect (30.3 µM, […]): -10.36%

CN(CC1COc2ccccc2O1)C(=O)C1=NN(C)C(=O)CC1 (configuration not stated)
Percent Effect (30 µM, 30.03 µM): -29.23%

CCN1CC[C@@]2(C(=O)Nc3ccccc3)CCN(S(C)(=O)=O)CC[C@@H]12.O=C(O)C(F)(F)F
Percent Effect (30 µM, 30.03 µM): -16.54%

CC(C)(C)OC(=O)NCCc1csc(N2CCCC2)n1
Percent Effect (30 µM, 30.03 µM): 63.65%

Cc1cc(C)n(CC2CN(Cc3nc4ccccc4s3)CCO2)n1 (configuration not stated)
Percent Effect (30.3 µM, […]): 18.1%

Fc1cnc(N2C[C@H]3CCC[C@@]3(COc3ccccn3)C2)nc1.O=C(O)C(F)(F)F.O=C(O)C(F)(F)F
Percent Effect (30 µM, 30.03 µM): 83.95%

CC1CCN(S(=O)(=O)c2cccnc2)c2ccccc2S1 (configuration not stated)
Percent Effect (30 µM, 30.03 µM): 80.08%

Cn1cc(-c2csc(N3CCCCCC3)n2)cn1
Percent Effect (30 µM, 30.03 µM): 99.99%

CC(C)Nc1oc(-c2ccc(S(=O)(=O)N(C)C)o2)nc1C#N
Percent Effect (30 µM, 30.03 µM): -8.182%

Cc1ccc2nc(-c3nc4c([nH]3)CC(C)(C)CNC4=O)cn2c1
Percent Effect (30 µM, 30.03 µM): 106.8%

Cc1nc(CN2CCO[C@H]3[C@H](OCC(=O)N(C)C)CC[C@@H]32)cs1.O=C(O)C(F)(F)F
Percent Effect (30 µM, 30.03 µM): -32.64%

CC(C)C1CC(=O)Nc2c1cnn2Cc1ccco1 (configuration not stated)
Percent Effect (30 µM, 30.03 µM): 5.524%

Cc1cc(NC(C)c2csc(C)n2)n2nc(C)c(C)c2n1 (configuration not stated)
Percent Effect (30 µM, 30.03 µM): -27.53%

CCC(C)Oc1ccc(CNCCc2c[nH]cn2)cc1Cl (configuration not stated)
Percent Effect (30 µM, 30.03 µM): -7.702%

CCCC(=O)N(CCCN1CCOCC1)c1nc2c(C)ccc(Cl)c2s1.Cl
Percent Effect (30.3 µM, […]): 71.42%

CNCCNc1ccc(-c2nc(-c3cccc(OC)c3OC)no2)cn1
Percent Effect (30 µM, 30.03 µM): 17.24%

CC1CCC(N2Cc3nc(N)ncc3C2=O)CC1 (configuration not stated)
Percent Effect (30.3 µM, […]): 59%

COC(=O)Cn1c(=O)nc2n1C(=O)N(c1cccc(Cl)c1)C2
Percent Effect (30 µM, 30.03 µM): -8.775%

COc1cc(Cc2nc3c([nH]2)CC(C)(C)CNC3=O)cc(OC)c1
Percent Effect (30 µM, 30.03 µM): -74.64%

O=C(O)C(F)(F)F.O=C(O)C(F)(F)F.c1cncc(N2CCCC3(CCN(CCN4CCCC4)CC3)C2)c1
Percent Effect (30.3 µM, […]): -7.746%

CC1(C)CNC(=O)c2nc(-c3ccccc3)[nH]c2C1
Percent Effect (30 µM, 30.03 µM): -21.93%

CCn1ccnc1CN1CCCC(CO)(Cc2cccc(OC)c2)C1 (configuration not stated)
Percent Effect (30 µM, 30.03 µM): -22.09%

O=C(C1CCOCC1)N1CCO[C@H]2[C@H](OCc3ccncc3)CC[C@@H]21.O=C(O)C(F)(F)F
Percent Effect (30 µM, 30.03 µM): -17.19%

Cc1nc(NCc2ccc(F)cc2)cc(C2CCCN2)n1.Cl (configuration not stated)
Percent Effect (30.3 µM, […]): -9.094%

CCN1CCC(NC(=O)c2ccc(F)cc2I)CC1
Percent Effect (30 µM, 30.03 µM): 29.33%

CCN(CC)C1COc2c(cc(Br)c(C)c2Br)C1=O (configuration not stated)
Percent Effect (30.3 µM, […]): 52.72%

COc1c(C)cnc(CN(C)C2CCN(C3CCOCC3)CC2)c1C
Percent Effect (30 µM, 30.03 µM): -11.24%

COc1ccc(CN2CCC[C@H]2c2nc(-c3cncnc3N)no2)cc1
Percent Effect (30.3 µM, […]): -48.86%

CC(=O)N(C)C1CCN(C(=O)c2cccc3c2ccn3C)CC1
Percent Effect (30.3 µM, […]): 1.635%

CCN(CC)CCCNc1nccc(-c2cn(C)nc2C)n1
Percent Effect (30.3 µM, […]): 0.2363%

COc1ccccc1OCCNS(=O)(=O)N1CCOCC1
Percent Effect (30 µM, 30.03 µM): -16.37%

O=C(NCCSCc1ccc(Br)s1)C1CCCN(C(=O)c2cccs2)C1 (configuration not stated)
Percent Effect (30 µM, 30.03 µM): 59.17%

O=C(NCCSCc1ccc(Br)s1)C1CCCN(c2cnccn2)C1 (configuration not stated)
Percent Effect (30 µM, 30.03 µM): -0.7253%

O=C(NCCSCc1cccs1)C1CCCN(C(=O)N2CCCC2)C1 (configuration not stated)
Percent Effect (30 µM, 30.03 µM): -13.33%

COc1ccc(OCC(=O)NS(=O)(=O)c2ccc(Br)s2)cc1
Percent Effect (10 µM): -20.86%

Cc1ccc2c(n1)N(Cc1ccncc1)CCN(S(C)(=O)=O)C2.O=C(O)C(F)(F)F.O=C(O)C(F)(F)F
Percent Effect (30 µM, 30.03 µM): -12.2%

COCCn1cc2c(n1)C(CNCc1ccsc1)OCC2.O=C(O)C(F)(F)F (configuration not stated)
Percent Effect (30.3 µM, […]): -36.05%

Nc1ncc(-c2ccc(NC(=O)[C@@H]3CCCCN3)cc2)cn1
Percent Effect (30.3 µM, […]): 8.453%

Cl.Cl.O=C([C@H]1CCCN1)N1CC2(CCNCC2)c2cc(Cl)ccc21
Percent Effect (30.3 µM, […]): 11.24%

NC1(C(=O)NCC2CCCN(Cc3cccc4nonc34)C2)CCC1 (configuration not stated)
Percent Effect (30 µM, 30.03 µM): 54.97%

CC(C)Cc1noc(CN2CCOCC2C)n1 (configuration not stated)
Percent Effect (30 µM, 30.03 µM): -14.5%

O=C(O)c1cc(-c2ccoc2)cc(S(=O)(=O)NC2CC2)c1
Percent Effect (30 µM, 30.03 µM): 27.37%

O=C(c1cnn(-c2ccccc2F)c1)N1CCN(CCO)CC1
Percent Effect (30 µM, 30.03 µM): 1.358%

O=C(Nc1cnccn1)[C@@H]1COC[C@H]2CN(C3CCC3)C[C@H]21.O=C(O)C(F)(F)F
Percent Effect (30 µM, 30.03 µM): -9.316%

Cc1ccccc1C(=O)N1CCOCC1CN(C)C.O=CO (configuration not stated)
Percent Effect (30.3 µM, […]): 13.8%
